Changes are numbered by the printed parent chain; changes in the protein carry UniProt numbers. Over roughly 16,000 sequences, “ka relative to ugcaugu” has its median near 0.096; the highest 2% begin near 0.35. The full list was thinned out, with the highest values kept by preference.

The results in this text go back to paper PMC9911399, “Two distinct binding modes provide the RNA-binding protein RbFox with extraordinary sequence specificity”.

T1: RBFOX1 RRM RbFoxmut (Fox-RRM*) (Homo sapiens, UniProt Q9NWB1 109-208, R118D;E147R;N151S;E152T)
T1 sequence: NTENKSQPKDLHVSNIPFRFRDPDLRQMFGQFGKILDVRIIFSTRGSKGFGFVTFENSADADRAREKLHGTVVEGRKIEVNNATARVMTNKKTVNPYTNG

B1: UUGGUAC (DNA:RNA)
RNA: GGGAGACCGGAAUUCAGAUUGUCCUUGGUACUUAAAUCCCGUCGUAGCCACCA
DNA 1: CAATCTGAATTCCGGTCTCCC
DNA 2: TGGTGGCTACGACGGGATT
B2: CGUCAGG (DNA:RNA)
RNA: GGGAGACCGGAAUUCAGAUUGUCCCGUCAGGUUAAAUCCCGUCGUAGCCACCA
DNA 1: CAATCTGAATTCCGGTCTCCC
DNA 2: TGGTGGCTACGACGGGATT
B3: ACUGCGG (DNA:RNA)
RNA: B2 RNA with C25A, G26C, C28G, A29C
DNA 1: CAATCTGAATTCCGGTCTCCC
DNA 2: TGGTGGCTACGACGGGATT
B4: UAAAUAU (DNA:RNA)
RNA: B1 RNA with U26A, G27A, G28A, C31U
DNA 1: CAATCTGAATTCCGGTCTCCC
DNA 2: TGGTGGCTACGACGGGATT
B5: UCUACGU (DNA:RNA)
RNA: B2 RNA with C25U, G26C, C28A, A29C, G31U
DNA 1: CAATCTGAATTCCGGTCTCCC
DNA 2: TGGTGGCTACGACGGGATT
B6: AGUUUCU (DNA:RNA)
RNA: B2 RNA with C25A, C28U, A29U, G30C, G31U
DNA 1: CAATCTGAATTCCGGTCTCCC
DNA 2: TGGTGGCTACGACGGGATT
B7: UAGACCC (DNA:RNA)
RNA: B1 RNA with U26A, G28A, U29C, A30C
DNA 1: CAATCTGAATTCCGGTCTCCC
DNA 2: TGGTGGCTACGACGGGATT
B8: UUGAUCC (DNA:RNA)
RNA: B1 RNA with G28A, A30C
DNA 1: CAATCTGAATTCCGGTCTCCC
DNA 2: TGGTGGCTACGACGGGATT
B9: UUGAAAU (DNA:RNA)
RNA: B1 RNA with G28A, U29A, C31U
DNA 1: CAATCTGAATTCCGGTCTCCC
DNA 2: TGGTGGCTACGACGGGATT
B10: UUGAAUC (DNA:RNA)
RNA: B1 RNA with G28A, U29A, A30U
DNA 1: CAATCTGAATTCCGGTCTCCC
DNA 2: TGGTGGCTACGACGGGATT
B11: UUAAAUG (DNA:RNA)
RNA: B2 RNA with C25U, G26U, U27A, C28A, G30U
DNA 1: CAATCTGAATTCCGGTCTCCC
DNA 2: TGGTGGCTACGACGGGATT
B12: UUGUUGA (DNA:RNA)
RNA: B1 RNA with G28U, A30G, C31A
DNA 1: CAATCTGAATTCCGGTCTCCC
DNA 2: TGGTGGCTACGACGGGATT
B13: UUGAUUG (DNA:RNA)
RNA: B1 RNA with G28A, A30U, C31G
DNA 1: CAATCTGAATTCCGGTCTCCC
DNA 2: TGGTGGCTACGACGGGATT
B14: UUGAUUC (DNA:RNA)
RNA: B1 RNA with G28A, A30U
DNA 1: CAATCTGAATTCCGGTCTCCC
DNA 2: TGGTGGCTACGACGGGATT
B15: UUGAAUG (DNA:RNA)
RNA: B1 RNA with G28A, U29A, A30U, C31G
DNA 1: CAATCTGAATTCCGGTCTCCC
DNA 2: TGGTGGCTACGACGGGATT
B16: UUAAAUC (DNA:RNA)
RNA: B1 RNA with G27A, G28A, U29A, A30U
DNA 1: CAATCTGAATTCCGGTCTCCC
DNA 2: TGGTGGCTACGACGGGATT

For the test, the target named is T1, RBFOX1 RRM RbFoxmut (Fox-RRM*). The test is described as follows: EMSA; HiTS-Eq, 1 nM pool, 10 min; buffer printed only for the single-RNA assays: 10 mM Tris pH 7.5, 150 mM NaCl, 3.4 mM EDTA, 0.001% NP-40, 30 C. The conditions noted are these: tags: His6 N-terminal (pET28a); label: 5' 32P. In outline: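 Purified RbFox RRM (wild type or mutant) was equilibrated for 10 min in 50 µL with 1 nM of a 5′-radiolabelled pool of RNA with 7 randomized nucleotides, its flanks annealed to DNA oligonucleotides, across increasing protein concentrations. Free RNA was separated by 8% native PAGE, excised, reverse-transcribed, PCR-barcoded and sequenced on an Illumina HiSeq 2500. Relative association constants came from read-count changes of each variant against the control reaction, normalised to the cognate motif.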
Background: In EMSA bound probe runs differently from free probe, usually more slowly.
B1: the binding signal is 0.144 KA relative to UGCAUGU. To B2 belongs 0.113 KA relative to UGCAUGU; to B3, 0.0963 KA relative to UGCAUGU; to B4, 0.0636 KA relative to UGCAUGU. The value for B5 was 0.118 KA relative to UGCAUGU; that for B6 was 0.0838 KA relative to UGCAUGU.

For B7, the binding signal was 0.0507 KA relative to UGCAUGU. The value for B8 was 0.0834 KA relative to UGCAUGU. To B9 belongs 0.0963 KA relative to UGCAUGU; to B10, 0.374 KA relative to UGCAUGU; to B11, 0.0888 KA relative to UGCAUGU. To B12 belongs 0.0998 KA relative to UGCAUGU. Regarding B13, the binding signal was 0.381 KA relative to UGCAUGU. For B14, the binding signal is 0.196 KA relative to UGCAUGU.

For B15, the binding signal is 1.17 KA relative to UGCAUGU. To B16 belongs 0.0555 KA relative to UGCAUGU.
